Each structure is given as a SMILES string. Records with an inconclusive call do not appear. The source made the active and inactive calls. Rule for the calls: active = hit-call score of the fitted dose curve at least 0.9, where 1 is the maximum; inconclusive = response in the unintended direction; inactive = score below 0.9.

Chain of rat Adenylate Cyclase, Forskolin Stimulated, Adcy5 (gene 64532) (Q04400 whole entry, looked up): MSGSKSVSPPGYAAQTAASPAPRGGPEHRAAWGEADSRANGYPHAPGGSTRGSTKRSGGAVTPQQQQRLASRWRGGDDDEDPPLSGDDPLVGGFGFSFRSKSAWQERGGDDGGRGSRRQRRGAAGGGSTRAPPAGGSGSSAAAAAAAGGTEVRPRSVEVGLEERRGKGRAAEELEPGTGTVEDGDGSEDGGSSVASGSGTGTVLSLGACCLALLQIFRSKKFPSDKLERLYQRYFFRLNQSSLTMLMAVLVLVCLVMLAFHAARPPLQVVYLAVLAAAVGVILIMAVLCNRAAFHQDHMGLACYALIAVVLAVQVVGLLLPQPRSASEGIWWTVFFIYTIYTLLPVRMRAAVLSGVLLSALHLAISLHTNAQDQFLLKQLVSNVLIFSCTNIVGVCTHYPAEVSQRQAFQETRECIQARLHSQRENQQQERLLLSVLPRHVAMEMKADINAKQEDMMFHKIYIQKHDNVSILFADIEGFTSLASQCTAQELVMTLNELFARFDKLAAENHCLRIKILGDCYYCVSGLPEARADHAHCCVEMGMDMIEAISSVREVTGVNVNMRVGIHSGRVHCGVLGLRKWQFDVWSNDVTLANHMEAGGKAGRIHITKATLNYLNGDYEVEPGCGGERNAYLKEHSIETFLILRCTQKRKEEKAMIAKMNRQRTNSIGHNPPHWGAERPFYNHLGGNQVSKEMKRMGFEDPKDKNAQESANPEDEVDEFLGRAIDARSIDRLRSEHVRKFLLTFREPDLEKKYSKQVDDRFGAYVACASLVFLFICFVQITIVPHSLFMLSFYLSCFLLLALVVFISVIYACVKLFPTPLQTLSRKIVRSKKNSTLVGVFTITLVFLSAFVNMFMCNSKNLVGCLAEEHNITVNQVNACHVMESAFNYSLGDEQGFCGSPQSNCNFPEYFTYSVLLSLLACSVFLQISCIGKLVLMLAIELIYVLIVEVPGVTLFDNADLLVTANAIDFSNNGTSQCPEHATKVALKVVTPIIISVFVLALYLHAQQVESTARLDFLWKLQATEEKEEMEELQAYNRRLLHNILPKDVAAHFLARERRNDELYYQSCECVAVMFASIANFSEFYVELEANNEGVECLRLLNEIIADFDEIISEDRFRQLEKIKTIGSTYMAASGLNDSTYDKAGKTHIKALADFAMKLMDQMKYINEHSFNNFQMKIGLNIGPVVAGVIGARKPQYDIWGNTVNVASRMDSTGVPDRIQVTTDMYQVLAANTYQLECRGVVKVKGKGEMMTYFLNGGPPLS

This experiment addresses rat Adenylate Cyclase, Forskolin Stimulated, Adcy5 (gene 64532) (UniProt Q04400). The experiment is described as follows: NVS_ENZ_rACFSKBinding: NovaScreen (NVS) Enzymatic Assay for rat Adenylate Cyclase, Forskolin Stimulated (AID 2283232). As for the experimental part: NVS_ENZ_rACFSKBinding is a biochemical, single-readout assay that uses extracted gene-proteins from Rat forebrain membranes in a tissue-based cell-free assay. Measurements were taken 1 hour after chemical dosing in a 48-well plate.NVS_ENZ_rACFSKBinding is one of one assay component(s) measured or calculated from the NVS_ENZ_rACFSKBinding assay. It is designed to make measurements of enzyme activity, a form of enzyme reporter, as detected with scintillation counting signals by Filter-based radiodetection technology.Data from the assay component NVS_ENZ_rACFSKBinding was analyzed into 1 assay endpoint. This assay endpoint, NVS_ENZ_rACFSKBinding, was analyzed in the positive analysis fitting direction relative to DMSO as the negative control and baseline of activity. Using a type of enzyme reporter, loss-of-signal activity can be used to understand changes in the enzymatic activity as they relate to the gene Adcy5. Furthermore, this assay endpoint can be referred to as a primary readout, because this assay has produced multiple assay endpoints where this one serves a enzymatic activity function. To generalize the intended target to other relatable targets, this assay endpoint is annotated to the lyase intended target family, where the subfamily is adenylyl cyclase.
Binding assays used specific radioligands (tritiated, iodinated) with non-radioactive competitive displacement ligands in agonist or antagonist protocols (as indicated) and various reference compounds and inhibitors to titrate specific binding to receptors and transporters. Most enzyme assays (CYPs, kinases, phosphatases, proteases, HDACs) used recombinant protein and specific substrates (fluorescence mostly, some colorimetric and radioactive) and inhibitors, followed by a biochemical separation of substrate and product. All assays for the biochemical HTS were initially run in duplicate at a single concentration (10 uM for CYP450 assays and 25 uM for all others). Assay-chemical combinations meeting a pre-defined threshold (e.g., 30% inhibition and other criteria defined below) were then run in singleton concentration-response format with maximum concentration of 20 uM for CYPs and 50 uM for all others. Each assay was run with positive and negative controls, and concurrent controls on every plate. The follow-up (secondary) screen tested active chemical-pairs in concentration series, as well as a few additional assays not tested in the primary screen, some selected negative inactives, and several cases re-run in the concentration series for confirmatory purposes.
As to `OCCC(F)(F)C(F)(F)C(F)(F)C(F)(F)C(F)(F)C(F)(F)F`, the call was inactive.
On to `O=P(OC(CCl)CCl)(OC(CCl)CCl)OC(CCl)CCl`, for which the molecule was classed as inactive.
The same measure, in the same setting: as for `COCCOC[C@H](CC1(C(=O)NC2CCC(C(=O)O)CC2)CCCC1)C(=O)Oc1ccc2c(c1)CCC2` (stereo partly drawn), the entry is “inactive”; as for `NCc1cccc(C2CCN(C(=O)c3ccc(C#Cc4ccccc4F)o3)CC2)c1`, “inactive”; as for `S=C(S)NCCNC(=S)S.[Mn+2].[S-]C([S-])=NCCN=C([S-])[S-].[Zn+2]`, “inactive”.
As for `O=c1[nH]sc2ccccc12`, the AC50 was 16.2 µM (active).
`CCN(CC)C(=S)SSC(=S)N(CC)CC`: the AC50 was 6.29 µM (active).
`Cc1occc(=O)c1O`: the call was inactive.
On the same count and under the same terms, the entry for `CN(C)c1ccc(N=NS(=O)(=O)O)cc1` is “inactive”.
On to `N#CSCSc1nc2ccccc2s1`, for which the AC50 was 25 µM (active).
As to `S=C([S-])NCCNC(=S)[S-].[Mn+2]`, the molecule was classed as inactive.
The same measure, in the same setting: the entry for `O=C(OC[C@H]1O[C@@H](OC(=O)c2cc(O)c(O)c(OC(=O)c3cc(O)c(O)c(O)c3)c2)[C@H](OC(=O)c2cc(O)c(O)c(OC(=O)c3cc(O)c(O)c(O)c3)c2)[C@@H](OC(=O)c2cc(O)c(O)c(OC(=O)c3cc(O)c(O)c(O)c3)c2)[C@@H]1OC(=O)c1cc(O)c(O)c(OC(=O)c2cc(O)c(O)c(O)c2)c1)c1cc(O)c(O)c(OC(=O)c2cc(O)c(O)c(O)c2)c1` is “inactive”.
For the molecule `Nc1ccc(Nc2ccccc2)cc1`, the half-maximal activity concentration (AC50) was 39.6 µM (active).

As a reminder, the AC50 is the concentration giving half of the maximal activity seen.

Source of the values: PubChem BioAssay (EPA / NIEHS).
